# Assay results reported in PubChem BioAssay (NCI).
# The panel holds about 83,000 compounds, 20% with a hit somewhere; the sample as a whole holds those more often.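 Activity criterion: percent growth below 10, measured after cells in 96-well plates were exposed to a single compound concentration for 48 hours.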 A number with no mark means an inactive call. The source made the active and inactive calls.
# Tested on: SF-268 CNS
# Assay: NCI-60 one-dose screen, 48 h (100 = growth as untreated, 0 = no growth, -100 = all killed)
# Conditions: 10 µM unless noted
row,Structure (SMILES),growth
1,COC(=O)CNC(=O)c1ccc(NC(=O)c2[nH]c(C)c(Cl)c2Cl)c(O[C@H]2CCNC2)c1,102%
2,FC(F)(F)c1cccc(-c2nnn(Cc3cc(-c4cccc(Cl)c4)no3)n2)c1,99.1%
3,O=C(Nc1ncc(Cc2ccccc2)s1)c1ccc2c(c1)OCCO2,43.2%
4,CCOC(=O)c1ccc2c(c1)[n+](=O)c(C(C)=O)c(C(F)(F)F)n2[O-],-51.8% (active)
5,O=C(Nc1ccccc1C(F)(F)F)C1=NCCCCN1,96.8%
6,CCCCCC(C)(O)C(C(=O)O)c1ccccc1 (stereo unspecified),107%
7,Nc1ncnc2c1N=C(c1ccc([N+](=O)[O-])cc1)CC(c1ccc3c(c1)OCO3)N2 (stereo unspecified),90.1%
8,COc1cc2c(cc1OC)CC[N+](CCC[N+](C)(C)C)=C2,91.7%
9,O=C1Nc2ccccc2/C1=C/c1cccn1CCCCCCn1c2ccccc2c(=O)c2ccccc21,87%
10,CCCS(=O)(=O)Nc1cccc(Nc2ncnc3cc(NC(=O)CCl)ccc23)c1Cl,-55.9% (active)
11,Cc1ccc(C23CCC(=O)N2CCc2cncn23)cc1 (stereo unspecified),114%
12,Cc1ccc(-c2nn(CC(=O)N3CCOCC3)c(N)c2C#N)cc1,99%
13,COC(=O)[C@H](C)NC(=O)[C@@H]1CCCN1C(=O)CNC(=O)[C@H](C)N,97%
14,O=C1c2c(c3c4cccnc4[nH]c3c3ccc4ccccc4c23)C(=O)N1O,37.6%
15,C#CCOc1cccc(Nc2ncnc3c(NC(=O)CCl)cccc23)c1,3.94% (active)
16,COc1ccc(CNc2c3ccccc3nc3ccccc23)cc1OC,39.6%
17,COc1ccc(-c2csc(NC(=O)CSc3nc(C)cc(=O)[nH]3)n2)cc1,96.4%
18,O=C(CNc1ncco1)Nc1ccc(S(=O)(=O)c2ccc(NC(=O)CNc3ncco3)cc2)cc1,99.1%
19,Cc1c2cnccc2c(C)c2c1c1cc(C(=O)O)ccc1n2C,0.973% (active)
20,COc1ccc(-c2cn(Cc3ccc4c(Br)cc(Br)c(O)c4n3)nn2)cc1,91.3%
21,COC(=O)c1c(C(=O)OC)c2ccc3c4ncccc4ccc3n2c1C(=O)c1ccc(C)cc1,98.5%
22,O=[N+]([O-])c1ccc(N/N=C\c2cc(Cl)ccc2O)nc1,33.3%
23,COc1ccc(C(=O)/C=C/c2ccc(C)cc2)cc1S(N)(=O)=O,72.4%
24,CN1CCN(CC(=O)N(C)c2ccc(N=C(c3ccccc3)c3c(O)[nH]c4ccc([N+](=O)[O-])cc34)cc2)CC1,74.3%
25,C=CC(=O)NCc1cccc(Nc2ncc(Br)c(NCCCNC(=O)C3CCC3)n2)c1,-29.4% (active)
26,Nc1nc(N)c2c(n1)NC(c1cccc(Nc3ccnc4cc(C(F)(F)F)ccc34)c1)CC(c1ccc(Cl)cc1)=N2 (stereo unspecified),55.2%
27,C=C(C[n+]1ccccc1)[C@@H]1CC[C@]2(C(=O)OC)CC[C@]3(C)[C@H](CC[C@@H]4[C@@]5(C)CCC(=O)C(C)(C)[C@@H]5CC[C@]43C)[C@@H]12,90.3%

# Tested on: SF-295 CNS
# Assay: as above
# Conditions: 10 µM unless noted
row,Structure (SMILES),growth
1,CO[C@H]1CC(c2ccc[nH]2)=N[C@]12O[C@@H](C)C[C@@H]1CCCCCCCc3ccc([nH]3)[C@H]12,17.4%
2,COc1ccc2c(O)cc3c(c2c1)[C@H](CCl)CN3C(=O)c1cc2cc(NC(=O)CCN3CCOCC3)ccc2[se]1,-77.7% (active)
3,O=c1c(/C=C/c2c(O)ccc3ccccc23)nnc2sc(-c3cccc([N+](=O)[O-])c3)nn12,43.8%
4,CC1(C)CCC[C@]23C(=O)O[C@](O)(C(=O)C4=C[C@@](C)(/C=C/CCCc5ccc6ccc7cccc8ccc5c6c78)CC[C@@]42O)[C@@H]13,-76.7% (active)
5,CCOC(=O)CC1C(CNC(=O)NC)OC(n2cnc3c(NC(=O)Nc4ccccc4)ncnc32)C1O[Si](C)(C)C(C)(C)C (stereo unspecified),16%
6,COc1ccc(-c2ccc(-c3ccc(C(=N)N)nc3)s2)cc1,-81.2% (active)
7,COc1ccc(Cn2cc3c(c2)-c2oncc2CC3)cc1,58.6%
8,O=[N+]([O-])c1ccc(Oc2cccc3c(Oc4ccc([N+](=O)[O-])cc4[N+](=O)[O-])cccc23)c([N+](=O)[O-])c1,99.9%
9,CCCCCN(CCCCC)CC(O)c1c(Cl)ccc2ccccc12 (stereo unspecified),71.7%
10,Cn1cc(-c2csc(-c3cn(C)c4ccc(F)cc34)n2)c2cnccc21,-81.1% (active)
11,CNC1=C([N+](=O)[O-])C(c2ccc(OC)cc2)C(C#N)=C(c2ccc[nH]2)O1 (stereo unspecified),101%
12,Cc1cc(C(=O)Nc2cc(Nc3ncccc3-c3ncnc4nc[nH]c34)ccc2F)cc(C(C)(C)C#N)c1,68.6%
13,COC(=O)CNC(=O)c1ccc(NC(=O)c2[nH]c(C)c(Cl)c2Cl)c(O[C@H]2CCNC2)c1,105%
14,FC(F)(F)c1cccc(-c2nnn(Cc3cc(-c4cccc(Cl)c4)no3)n2)c1,111%
15,O=C(Nc1ncc(Cc2ccccc2)s1)c1ccc2c(c1)OCCO2,11.9%
16,CCOC(=O)c1ccc2c(c1)[n+](=O)c(C(C)=O)c(C(F)(F)F)n2[O-],23%
17,O=C(Nc1ccccc1C(F)(F)F)C1=NCCCCN1,93.6%
18,CCCCCC(C)(O)C(C(=O)O)c1ccccc1 (stereo unspecified),103%
19,Nc1ncnc2c1N=C(c1ccc([N+](=O)[O-])cc1)CC(c1ccc3c(c1)OCO3)N2 (stereo unspecified),67.5%
20,COc1cc2c(cc1OC)CC[N+](CCC[N+](C)(C)C)=C2,97%

row,Structure (SMILES),growth
1,O=C1Nc2ccccc2/C1=C/c1cccn1CCCCCCn1c2ccccc2c(=O)c2ccccc21,97.2%
2,CCCS(=O)(=O)Nc1cccc(Nc2ncnc3cc(NC(=O)CCl)ccc23)c1Cl,-80.5% (active)
3,Cc1ccc(C23CCC(=O)N2CCc2cncn23)cc1 (stereo unspecified),102%
4,Cc1ccc(-c2nn(CC(=O)N3CCOCC3)c(N)c2C#N)cc1,102%
5,COC(=O)[C@H](C)NC(=O)[C@@H]1CCCN1C(=O)CNC(=O)[C@H](C)N,100%
6,O=C1c2c(c3c4cccnc4[nH]c3c3ccc4ccccc4c23)C(=O)N1O,91.8%
7,C#CCOc1cccc(Nc2ncnc3c(NC(=O)CCl)cccc23)c1,95.6%
8,COc1ccc(CNc2c3ccccc3nc3ccccc23)cc1OC,18.1%
9,COc1ccc(-c2csc(NC(=O)CSc3nc(C)cc(=O)[nH]3)n2)cc1,99.3%
10,O=C(CNc1ncco1)Nc1ccc(S(=O)(=O)c2ccc(NC(=O)CNc3ncco3)cc2)cc1,49.7%
11,Cc1c2cnccc2c(C)c2c1c1cc(C(=O)O)ccc1n2C,-2.38% (active)
12,COc1ccc(-c2cn(Cc3ccc4c(Br)cc(Br)c(O)c4n3)nn2)cc1,104%
13,COC(=O)c1c(C(=O)OC)c2ccc3c4ncccc4ccc3n2c1C(=O)c1ccc(C)cc1,87.7%
14,O=[N+]([O-])c1ccc(N/N=C\c2cc(Cl)ccc2O)nc1,29.9%
15,COc1ccc(C(=O)/C=C/c2ccc(C)cc2)cc1S(N)(=O)=O,91.3%
16,CN1CCN(CC(=O)N(C)c2ccc(N=C(c3ccccc3)c3c(O)[nH]c4ccc([N+](=O)[O-])cc34)cc2)CC1,53.9%
17,C=CC(=O)NCc1cccc(Nc2ncc(Br)c(NCCCNC(=O)C3CCC3)n2)c1,2.75% (active)
18,Nc1nc(N)c2c(n1)NC(c1cccc(Nc3ccnc4cc(C(F)(F)F)ccc34)c1)CC(c1ccc(Cl)cc1)=N2 (stereo unspecified),48.4%
19,C=C(C[n+]1ccccc1)[C@@H]1CC[C@]2(C(=O)OC)CC[C@]3(C)[C@H](CC[C@@H]4[C@@]5(C)CCC(=O)C(C)(C)[C@@H]5CC[C@]43C)[C@@H]12,103%
